PKM2 act: PKM2 (human) enzyme activation | actives 0.34% (n = 260,000) | AID 1631 | P14618 | Potency, µM (top dose mostly 57.5 µM), for inactives: at the highest dose activation, hits mostly activators | purified PKM2, Kinase-Glo ATP luminescence, activation; response scale: 0% is enzyme alone, no compound; note: % is set by controls: 0 for no effect and ±100 for the full control effect; nearly all actives have a fitted effect of over 55% in size
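Kinase-Glo luminescence reports ATP generated from ADP (0.1 mM) and PEP (0.5 mM) by purified hPK-M2 after 1 h at room temperature, pH 7.2 imidazole buffer; intermediate enzyme activity allows detecting inhibitors and activators.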
Rango complex inh: Rango-importin beta binding inhibition | actives 0.031% (n = 340,000) | Rango CFP/YFP FRET sensor + importin beta, 45 min | Potency, µM (highest dose often 92.2 µM), for the others: top-dose inhibition of complex formation; calls by dose curve;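 note: 0% = DMSO wells and 100% = buffer wells lacking importin beta; nearly all actives have a fitted effect of over 15% in size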
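FRET biosensor Rango (snurportin 1 IBB between N-terminal EYFP and C-terminal Cerulean), 50 nM in PBS/1 mM DTT/0.02% Tween-20/0.1% BSA, preincubated 5 min RT with compound; 0.125 microM importin beta added, 45 min RT, CFP/YFP FRET ratio read.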
PGK inhibitor: inhibitors of T. brucei phosphoglycerate kinase. P07378. PGK/GAPDH coupled, Kinase-Glo luminescence, 60 min. actives 0.043% (n = 380,000). Potency, µM (highest dose often 57.5 µM), for inactives: at the top dose activity change, negative = inhibition, usual class: inhibitors; note: % is set by controls: 0 for no effect and ±100 for the full control effect; nearly all actives have a fitted effect of over 60% in size
Target sequence (P07378 whole entry, looked up): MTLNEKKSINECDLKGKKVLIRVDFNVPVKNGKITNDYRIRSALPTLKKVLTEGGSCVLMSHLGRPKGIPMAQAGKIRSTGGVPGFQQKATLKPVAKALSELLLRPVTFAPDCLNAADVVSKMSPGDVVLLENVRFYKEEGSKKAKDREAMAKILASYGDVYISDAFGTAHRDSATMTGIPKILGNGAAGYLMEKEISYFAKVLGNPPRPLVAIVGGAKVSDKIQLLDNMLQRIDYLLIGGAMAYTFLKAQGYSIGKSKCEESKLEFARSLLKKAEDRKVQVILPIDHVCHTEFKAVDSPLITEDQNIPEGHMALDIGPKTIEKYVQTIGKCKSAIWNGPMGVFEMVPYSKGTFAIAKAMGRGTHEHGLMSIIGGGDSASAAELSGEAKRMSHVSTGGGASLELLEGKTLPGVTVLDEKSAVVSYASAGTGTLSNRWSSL
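Recombinant glycosomal PGK reaction used 1,3-bisphosphoglycerate generated in-well by GAPDH (100nM final) in 100mM TEA pH 7.6, 5mM MgCl2, 0.01% Tween-20. After 60 minutes at room temperature, ATP was read by Kinase-Glo Plus luminescence end-point.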
Rango release inh: inhibitors of RanGTP-induced Rango-importin beta complex dissociation; AID 540253; Potency, µM (series often up to 46.1 µM), inactives show at the top dose activity change, negative = inhibition; actives 0.071% (n = 340,000); Biochemical FRET Rango-importin beta, RanGTP-induced dissociation; calls by dose curve; note: % of control where 0% means no effect; nearly all actives have a fitted effect of over 45% in size
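Recombinant Rango FRET biosensor (EYFP–snurportin 1 IBB–cerulean CFP10) at 0.1 uM premixed with 0.25 uM importin beta in PBS, 1 mM DTT, 0.02% Tween-20, 0.1% BSA. Compound added 5 min; RanGTP-RCC1 (0.6 uM Ran, 2 mM GTP, 0.2 uM RCC1) then triggers release, read at 45 min.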
ELG1 DNA repair: ELG1-dependent DNA repair inhibition; Potency, µM (top dose mostly 46.1 µM), inactives show at the top dose activity change, negative = inhibition, most hits filed as inhibitors; actives 2.3% (n = 330,000); HEK293T ELG1-luciferase reporter, luminescence, 16 h; DNA damage induced by 5-fluorouridine; AID 504467; note: % is set by controls: 0 for no effect and ±100 for the full control effect; nearly all actives have a fitted effect of over 55% in size
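HEK293T cells expressing luciferase-tagged ELG1 (2,000/well) received 5-Fluorouridine plus compound or DMSO for 16 hr at 37 °C. Luciferase was read by ONE-Glo luminescence after 30 min at room temperature.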
Tb PFK inh: inhibitors of T. brucei phosphofructokinase; O15648; T. brucei PFK, ADP-Glo luminescence; Potency, µM (titrated, usually from 57.5 µM), for inactives: at the highest dose activity, negative = inhibition, most hits filed as inhibitors; actives 0.17% (n = 330,000); AID 485367;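 note: 0% = uninhibited 1x PFK enzyme wells and -100% = no-enzyme wells; nearly all actives have a fitted effect of over 60% in size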
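In TEA buffer at pH 8.0 with 5 mM MgCl2, enzyme (1.25 nM) converted F6P (0.5 mM) and ATP (0.1 mM) for 45 min at room temperature. ADP product was read by luciferase luminescence.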
* marks the source's active call; other numbers are inactive results; i = inactive; ? = inconclusive; / = not tested or not shown; [ ] = dose if it differs, or a comment. Only some compounds are listed: those with a hit (about 2.4% of all), similar ones and a draw of the others. Unless noted, calls come from the whole dose curve; as a rule, active = well fitted curve in the direction sought with a large enough effect; inconclusive = small, poorly fitted or top-dose-only effect, or another doubt; inactive = no such curve, though single readings can be large; an effect the other way counts as inactive or inconclusive. Potency is the fitted concentration of half-maximal effect.

SMILES	PKM2 act	Rango complex inh	PGK inhibitor	Rango release inh	ELG1 DNA repair	Tb PFK inh
CCOC(=O)N1CCN(C(=O)CSc2nc3c([nH]c4ccccc43)c(=O)n2C)CC1	-10.1%	-2.6%	-5.0%	-6.8%	2.59µM*	0.0%
COc1ccc(-c2cc(=O)oc3c(C)c(O)ccc23)cc1	/	?	i	?	8.2µM*	-6.2%
O=C(c1ccc(S(=O)(=O)Nc2ccc(F)cc2)cc1)N1CCN(c2ccccn2)CC1	-0.3%	-0.1%	-1.5%	9.0%	16.4µM*	-5.3%
O=[N+]([O-])c1ccc(/C=N/Nc2nc(N3CCCCC3)nc(N3CCCCC3)n2)o1	-1.2%	2.1%	0.0%	-23.3%	23.1µM*	-2.4%
CCCCN(CCCC)C(=O)CSc1nnc2n(C)c(=O)c3c4c(sc3n12)CCCC4	-1.5%	0.7%	-9.5%	14.4%	10.3%	-1.0%
O=S1(=O)c2cccc3cccc(c23)N1CCBr	0.0%	-2.3%	-10.0%	-3.2%	1.5%	1.8%
Cc1cc(S(=O)(=O)Nc2nc(CN3CCOCC3)nc3sc4c(c23)CCC4)cc(C)c1C	/	1.4%	-8.1%	-8.1%	16.6%	-28.0%
CC(=O)c1c(C)[nH]c(C(=O)OCc2c(F)cccc2Cl)c1C	3.4%	1.7%	-3.6%	-11.2%	7.3µM*	0.5%
Cc1nc2ccc(C(=O)Nc3cccc([N+](=O)[O-])c3)cc2s1	-2.7%	-4.2%	i	-2.2%	-23.4%	-1.3%
CCN(c1ccccc1)S(=O)(=O)c1cc(C(=O)Nc2cccc(Cl)c2)ccc1F	15.6%	-1.5%	-5.7%	7.7%	23.1µM*	-1.3%
O=C1Nc2ccccc2C12Nc1ccccc1-c1nc3ccccc3n12 (stereo not drawn)	8.8%	0.5%	-9.9%	7.0%	14.6µM*	-3.5%
CCn1c(C)[n+](Cc2ccccc2)c2ccc(C(=O)OC)cc21	1.8%	1.7%	-0.8%	-0.9%	-29.1%	-2.1%
COc1ccc(C(=O)Nc2ccc(NS(=O)(=O)c3ccccc3)cc2)cc1OC	-8.3%	-2.8%	i	3.3%	18.3µM*	0.3%
COc1ccc(C2C(C(=O)N3CCN(c4ccccc4)CC3)c3ccccc3C(=O)N2C)cc1 (stereo not drawn)	-3.5%	8.0%	i	11.6%	20.6µM*	2.1%
CCOC(=O)c1cccc(NC(=O)CSc2ncc3c(n2)-c2ccccc2N(C)S3(=O)=O)c1	/	/	-4.9%	/	/	/
Cc1ccc(-c2nc3c(c(SCC(=O)N4CCOCC4)n2)Cc2c(CO)cnc(C)c2O3)cc1	/	0.4%	-0.6%	-0.4%	?	2.4%
O=C(NCc1ccccc1)c1onc(CSc2ccc(Cl)cc2)c1C(=O)NCC1CC1	/	-1.3%	-1.7%	0.2%	6.4%	-9.0%
COc1ccccc1CN(Cc1ccco1)c1cnc(S(C)(=O)=O)nc1C(=O)Nc1cc(C)ccc1C	/	/	-1.9%	/	/	/
COc1cc(/C=N/NC(=O)CCn2c3ccccc3c3ccccc32)cc(OC)c1OC	-5.5%	3.4%	11.4%	-5.0%	18.4µM*	3.8%
C=CC[C@H](CC(=O)NCCO)C(=O)N[C@H](COC(=O)[C@H](CC=C)CC(=O)OC(C)(C)C)Cc1c[nH]c2ccccc12	/	1.3%	-4.4%	0.9%	23.1µM*	-2.2%
O=[N+]([O-])c1ccc(N2CCCC2)nc1N1CCCC1	-4.9%	-2.4%	i	22.6%	-1.5%	2.8%
COc1ccccc1CNC(=O)CCCCn1c(=O)c2ccccc2n(Cc2ccccc2C)c1=O	/	/	-1.0%	/	/	/
C=CCn1c(-c2ccc(OC)cc2)csc1=Nc1c(C)n(C)n(-c2ccccc2)c1=O	0.1%	1.0%	3.9%	-9.1%	20.6µM*	1.8%
Cc1ccc(S(=O)(=O)C(CNC(=O)C(=O)NCc2ccc(Cl)cc2)c2cccs2)cc1 (stereo not drawn)	/	/	3.8%	/	/	/
O=C(NCc1cccnc1)c1ccc(-c2cc(Cl)ccc2Cl)o1	5.1%	-2.3%	i	-4.1%	23.1µM*	-4.7%
SMILES	PKM2 act	Rango complex inh	PGK inhibitor	Rango release inh	ELG1 DNA repair	Tb PFK inh
CCOC(=O)c1cc(-c2ccc3c(c2)OCCO3)nc2c1c(C)nn2CCC#N	-2.1%	?	-0.7%	2.9%	6.51µM*	4.4%
COC(=O)c1[nH]c2ccccc2c1NC(=O)CN1CCN(C/C=C/c2ccccc2)CC1	-10.0%	2.1%	0.8%	9.7%	8.2µM*	-2.5%
CCN1CCN(CC(O)COC(c2ccccc2)c2ccccc2C)CC1 (stereo not drawn)	/	0.0%	-1.4%	-5.2%	-0.3%	-5.3%
COC(=O)c1[nH]c2ccc(C)cc2c1NC(=O)CN1CCN(c2ccc(F)cc2)CC1	-3.7%	3.1%	-1.1%	10.9%	9.2µM*	-3.8%
CCOc1cccc(-c2nnc3n2N=C(c2cc(OC)ccc2OC)CS3)c1	-0.8%	?	i	0.7%	5.17µM*	2.1%
CN(C(=O)COC(=O)c1c2c(nc3ccccc13)/C(=C/c1cccc([N+](=O)[O-])c1)CCC2)C1CCS(=O)(=O)C1 (stereo not drawn)	0.2%	1.5%	-3.9%	3.8%	5.8µM*	3.3%
Cc1cccc(Oc2ccc3c(c2)Oc2ccccc2NC3=O)c1	/	/	-14.8%	/	/	/
CCN1C(=O)c2ccccc2S(=O)c2ccc(C(=O)NCc3ccc(OC)cc3)cc21 (stereo not drawn)	/	-2.3%	-8.9%	1.8%	-17.3%	1.6%
COc1ccc(C(=O)CC(=O)C(=O)Nc2ccccc2Cl)cc1	/	0.1%	11.2%	-1.8%	-13.5%	-4.3%
